Bioassay records deposited in PubChem BioAssay by The Scripps Research Institute Molecular Screening Center.
SRC2 inh = inhibits human steroid receptor coactivator 2; AID 651957; 370,000 tested, 0.17% active; HEK293 GAL4-SRC2 luciferase reporter, luminescence; inhibition, % at 9 µM;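 active = inhibition above the mean inhibition of all tested compounds plus 3 SD, set per campaign, cut at about 52% in these data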
SRC3 inh = inhibits human SRC3 coactivator; HEK293 GAL4-SRC3 luciferase reporter, luminescence; inhibition, % at 3.6 µM; 360,000 tested, 0.17% active;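 active = inhibition above a per-campaign cutoff, the mean of all compounds plus 3 SD, cut at about 60% in these data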;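 note: higher means less SRC3-driven luciferase light from the GAL4 reporter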
SRC1 inh = inhibitors of human steroid receptor coactivator 1 (SRC1). Q15788. HEK293 GAL4-SRC1 luciferase reporter, luminescence. inhibition, % at 3.6 µM. 360,000 tested, 0.12% active;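 active = inhibition above the campaign mean plus 3 SD, with each screening campaign given its own cutoff, cut at about 60% in these data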
COUP-TFII inh = blocks human COUP-TFII nuclear receptor; inhibition, % at 8.6 µM; P24468; 370,000 tested, 0.7% active; HEK293T NGFI-A luciferase reporter, luminescence;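 active = inhibition above a per-plate cutoff, mean inhibition of test wells between control levels plus 3 SD, cut at about 38% in these data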;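 note: cells cotransfected with COUP-TFII expression vector driving the NGFI-A reporter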
NR5A2 inv ag = suppresses constitutive activity of human LRH-1; O00482; HEK293T StAR-luciferase reporter, LRH-1 transfected, 24 h; inhibition, % at 3.6 µM; 360,000 tested, 0.13% active;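 active = inhibition above the mean inhibition of all tested compounds plus 3 SD, cut at about 73% in these data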
Target sequence (O00482 whole entry, looked up): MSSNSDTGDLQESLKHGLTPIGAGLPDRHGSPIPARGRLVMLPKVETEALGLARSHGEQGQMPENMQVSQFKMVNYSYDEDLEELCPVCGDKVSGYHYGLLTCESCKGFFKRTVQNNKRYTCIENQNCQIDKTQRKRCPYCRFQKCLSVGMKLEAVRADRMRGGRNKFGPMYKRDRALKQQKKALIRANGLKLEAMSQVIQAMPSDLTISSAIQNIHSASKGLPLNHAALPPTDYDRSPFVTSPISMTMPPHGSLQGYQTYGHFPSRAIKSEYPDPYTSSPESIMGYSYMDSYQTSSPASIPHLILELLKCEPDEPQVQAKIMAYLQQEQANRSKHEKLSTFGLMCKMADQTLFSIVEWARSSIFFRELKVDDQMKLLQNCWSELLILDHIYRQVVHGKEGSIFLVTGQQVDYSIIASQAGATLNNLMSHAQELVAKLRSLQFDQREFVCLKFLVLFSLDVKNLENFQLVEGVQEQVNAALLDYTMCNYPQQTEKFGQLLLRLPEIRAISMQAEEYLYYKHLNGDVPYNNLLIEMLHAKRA
GalR3 antagonist = human GalR3 antagonism; HEK293 GalR3-CNG cAMP membrane potential fluorescence; galR3 body fused to GalR1 C-terminus; inhibition, % at 3 µM; 360,000 tested, 0.44% active;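 active = inhibition above the screen-wide average plus 3 SD, cut at about 13% in these data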;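 note: forskolin and galanin both at EC90 stimulate the cells; cAMP rise reported by CNG channel membrane potential dye signal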
GalR3 conf = GalR3 (human) antagonism, confirmation; inhibition, % at 3 µM; HEK293 GalR3 CNG cAMP biosensor, membrane potential fluorescence; galR3 fused to GalR1 carboxy tail; challenged with forskolin and galanin at EC90; shares compounds with GalR3 antagonist; 1,600 tested, 59% active;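 active = inhibition above the primary screen's cutoff, the mean inhibition of all screened compounds plus 3 SD, cut at about 13% in these data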
CNG parental = acts as nonspecific agonist in parental HEK-CNG cells; shares compounds with GalR3 antagonist; HEK293-CNG parental cells, cAMP membrane potential fluorescence; normalised: DMSO wells 0%, forskolin wells 100%; activation, % at 3 µM; 1,600 tested, 10% active; in the data active = activation above about 1.3%
Of the large screens only hits and unclear results are named; the others gave an inactive call (follow-up assays come after a bar, where shown). Hits are enriched below; roughly 1.1% of the tested compounds scored in any of these assays.

O=C(Nc1ccc(F)c(Cl)c1)c1cc(C2CCCN(S(=O)(=O)c3cccc4cccnc34)C2)on1 (stereo not drawn)	GalR3 antagonist 13.0 | GalR3 conf inactive | CNG parental inactive
CC(C)(C)c1ccc(C(=O)NCc2ccc(Cl)cc2)cc1	none
COc1ccc(CNc2nc(S(=O)(=O)c3ccccc3)c(Cl)s2)cc1OC	GalR3 antagonist 84.7 | GalR3 conf inactive | CNG parental inactive
Cc1cc(C)cc(C(O)c2ncc(-c3ccccc3Cl)[nH]2)c1 (stereo not drawn)	none
Cc1ccnc(SCC(=O)Nc2sc3c(c2C#N)CCCC3)n1	GalR3 antagonist 43 | GalR3 conf 95 | CNG parental inactive
COc1cc2c(cc1OC)C(c1ccc(-c3cc(Cl)ccc3Cl)o1)=NCC2	none (no result: SRC2 inh, COUP-TFII inh, GalR3 antagonist)
CC(C)(C)c1ccc(-n2ncc3c2CCCC3NC(=O)c2ccncc2)cc1 (stereo not drawn)	none
COc1cc2ccccc2cc1C(=O)O	none
CC(C)(C)OC(=O)NCCCCCc1nnc(SCC(=O)Nc2cccc(Cl)c2)o1	GalR3 antagonist 17 | GalR3 conf 77 | CNG parental inactive
O=C(c1ccccc1)N1CCC2CCN(CCc3ccccc3)CC21 (stereo not drawn)	none (no result: SRC3 inh, SRC1 inh, NR5A2 inv ag)
O=S(=O)(c1ccccc1F)N1CCC(c2nc3ccccc3o2)CC1	none (no result: SRC3 inh, SRC1 inh, NR5A2 inv ag, GalR3 antagonist)
CCC[C@H]1[C@@H](NCc2ccccc2)CC[C@@]23CCCN2C(=O)CCC[C@@H]13	none (no result: SRC2 inh, SRC3 inh, SRC1 inh, NR5A2 inv ag, GalR3 antagonist)
COc1ccc(CCN(C)c2ccc(S(=O)(=O)N3CCCC3)cc2[N+](=O)[O-])cc1OC	none
O=C(O)CCC(NC(=O)c1ccc(Cl)cc1)C(=O)O (stereo not drawn)	none
CCc1cc2c(nc1CC)CCCN2S(=O)(=O)c1c(C)noc1C	none (no result: SRC3 inh, SRC1 inh, NR5A2 inv ag)
O=S(=O)(c1ccccc1)c1ncc(C(F)(F)F)cc1Cl	GalR3 antagonist 15 | GalR3 conf 24 | CNG parental inactive
CCN(CC)c1ccc(/C=N/NC(=O)c2cccc(S(=O)(=O)Nc3ccccc3OC)c2)cc1	none
COc1cc(NC(=O)COc2cccc(C)c2C)ccc1NC(=O)c1ccco1	GalR3 antagonist 13.8 | GalR3 conf inactive | CNG parental inactive
C=CCN=C1NC(c2ccc(C(F)(F)F)cc2)C(C(=O)OC)=C(C)N1C (stereo not drawn)	none (no result: SRC3 inh, SRC1 inh, NR5A2 inv ag)
COc1ccc(CNCC#Cc2ccccc2)c(OC)c1	none (no result: SRC3 inh, SRC1 inh, NR5A2 inv ag, GalR3 antagonist)
CCOc1ccccc1NC(=O)c1ccc(NC(=O)c2ccco2)cc1	none (no result: GalR3 antagonist) | GalR3 conf inactive | CNG parental inactive
NCCOc1ccc(C23CC4CC(CC(C4)C2)C3)cc1	GalR3 antagonist 27.1 | GalR3 conf 28.3 | CNG parental 14.3
O=C(Nc1ccccc1O)C(c1ccccc1)c1ccccc1	GalR3 antagonist 54.6 | GalR3 conf 91.9 | CNG parental inactive
CC(C)CSc1nnc(N)s1	GalR3 antagonist 13.9 | GalR3 conf inactive | CNG parental inactive
C=CCN=C1NC(c2cccc(Cl)c2)C(C(=O)OC)=C(C)N1C (stereo not drawn)	none (no result: SRC3 inh, SRC1 inh, NR5A2 inv ag)
COc1ccc(S[C@]2(C(=O)N3CCCC3)CC(=O)N(C(=O)Nc3ccc(C)c(Cl)c3)[C@@H]2c2ccc(OC)cc2)cc1	none (no result: SRC3 inh, SRC1 inh, NR5A2 inv ag, GalR3 antagonist)
O=C(c1ccc(-c2ccccc2)cc1)c1ccccc1C(=O)N1CCOCC1	none
O=C(/C=C(\Nc1cccc(F)c1)c1ccccc1)c1ccccc1	none (no result: SRC3 inh, SRC1 inh, NR5A2 inv ag)
C[C@H]1[C@@H](OC(=O)Nc2cccc(C(F)(F)F)c2)CC[C@@]23CCCN2C(=O)CCC[C@@H]13	none (no result: SRC2 inh, SRC3 inh, SRC1 inh, NR5A2 inv ag, GalR3 antagonist)
CC(C)CCOc1ccc(C2=NNC(=O)CC2)cc1	GalR3 antagonist 26 | GalR3 conf 15 | CNG parental inactive
COC(=O)[C@H](C(C)C)N1Cc2nnn(Cc3ccc(C)cc3)c2-c2cc(F)ccc2S1(=O)=O	none (no result: SRC3 inh, SRC1 inh, NR5A2 inv ag, GalR3 antagonist)
COC(=O)c1sc(N2C(=O)C(O)=C(C(=O)c3ccc(C)o3)C2c2ccc(OC)c(OC)c2)nc1C (stereo not drawn)	GalR3 antagonist 36 | GalR3 conf inactive | CNG parental inactive
COc1ccc(C(=O)NCCN(C)C)c2nc3ccccc3cc12	none
CCCc1cc(-c2[nH]ncc2-c2ccc(C(=O)OCC)o2)c(O)cc1O	GalR3 antagonist 31.3 | GalR3 conf 16.9 | CNG parental inactive
CCOc1ncccc1C(=O)OCC(=O)c1ccccc1	none
N#CCc1ccnc2ccccc12	none
CCOc1ccc(-n2c(SCC(=O)Nc3ccccc3-c3ccccc3)nnc2-c2ccncc2)cc1	none (no result: SRC3 inh, SRC1 inh, NR5A2 inv ag, GalR3 antagonist)
CN1C(=O)C(CC(=O)Nc2ccc(F)cc2)N(Cc2cccs2)C1=S (stereo not drawn)	GalR3 antagonist 15.5 | GalR3 conf inactive | CNG parental inactive
Cc1ccccc1-c1cc(C(=O)O)nn1CC1CC(c2cccc([N+](=O)[O-])c2)=NO1 (stereo not drawn)	GalR3 antagonist 18 | GalR3 conf inactive | CNG parental inactive
CCOC(=O)c1c(O)c(Cl)c(C)[nH]c1=O	GalR3 antagonist 15.7 | GalR3 conf 19.1 | CNG parental inactive
C/C(CCC1CC(C)(C)OC1=O)=N\NC(N)=S (stereo not drawn)	GalR3 antagonist 13 | GalR3 conf inactive | CNG parental inactive
Cc1cc(C)n2nc(C(=O)NCc3ccccc3)nc2n1	none (no result: GalR3 antagonist) | GalR3 conf inactive | CNG parental inactive
CCN(CC)S(=O)(=O)c1ccc(C(=O)NCCN(C)C)cc1	GalR3 antagonist 20.1 | GalR3 conf inactive | CNG parental inactive
O=C(OCN1C(=O)c2ccccc2C1=O)c1cc(S(=O)(=O)N2CCOCC2)ccc1F	GalR3 antagonist 13 | GalR3 conf 24 | CNG parental inactive
COc1ccc(-c2cc(-c3n[nH]c(=S)n3-c3ccccc3OC)[nH]n2)cc1	GalR3 antagonist 22.1 | GalR3 conf 16.9 | CNG parental inactive
COCCn1cnnc1SCC(=O)Nc1cccc(S(=O)(=O)N(C)c2ccccc2)c1	none
COc1ccc(-c2nc(C#N)c(NCc3ccc(F)cc3)o2)cc1OC	GalR3 antagonist 13 | GalR3 conf 25 | CNG parental inactive
CNCC(O)c1ccc(OC(=O)C(C)(C)C)c(OC(=O)C(C)(C)C)c1 (stereo not drawn)	GalR3 antagonist 54.6 | GalR3 conf 63.1 | CNG parental 13.5
Cc1nnc(SCC(=O)Nc2cccc(S(=O)(=O)N(C)c3ccccc3)c2)s1	GalR3 antagonist 12.6 | GalR3 conf inactive | CNG parental inactive
